Artemis endo inh = Artemis (human) endonuclease inhibition | Q96SD1 | inhibition, % at 10 µM | 0.78% of 30,000 active | recombinant Artemis, quenched FAM hairpin cleavage fluorescence | AID 686954;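 active = at 10 µM dose, at least 30% inhibition, measured as corrected fluorescence normalized to stimulator and neutral control wells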
Target sequence (Q96SD1 whole entry, looked up): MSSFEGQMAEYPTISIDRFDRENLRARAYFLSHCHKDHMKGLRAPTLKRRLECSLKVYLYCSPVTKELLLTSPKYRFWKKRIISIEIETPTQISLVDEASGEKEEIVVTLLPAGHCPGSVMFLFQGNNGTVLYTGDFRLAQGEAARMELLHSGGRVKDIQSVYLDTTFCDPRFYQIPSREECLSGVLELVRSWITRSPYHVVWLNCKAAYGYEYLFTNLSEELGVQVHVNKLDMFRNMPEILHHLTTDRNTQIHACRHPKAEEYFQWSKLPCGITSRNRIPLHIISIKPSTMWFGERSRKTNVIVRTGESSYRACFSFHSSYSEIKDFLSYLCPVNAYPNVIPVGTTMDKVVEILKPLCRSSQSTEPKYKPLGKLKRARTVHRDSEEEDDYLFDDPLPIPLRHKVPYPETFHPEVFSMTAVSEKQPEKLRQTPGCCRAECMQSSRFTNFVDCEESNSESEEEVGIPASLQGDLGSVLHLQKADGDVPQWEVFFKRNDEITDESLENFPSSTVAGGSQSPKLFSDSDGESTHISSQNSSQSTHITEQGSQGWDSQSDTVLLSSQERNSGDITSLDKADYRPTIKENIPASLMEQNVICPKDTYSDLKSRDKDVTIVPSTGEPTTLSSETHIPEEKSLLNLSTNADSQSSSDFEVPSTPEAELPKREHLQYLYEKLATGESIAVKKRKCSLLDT
An asterisk follows results filed as active. The entries come from a sample that favours hits as a whole.

SMILES	Artemis endo inh
CCN(CC)c1nc(OCCNC(=O)Nc2ccccc2)nc(N(CC)CC)n1	10.6
CCOc1ccc(Br)cc1S(=O)(=O)Nc1nc(CN2CCOCC2)nc2sc(C)c(C)c12	6.1
COc1ccc(/C=N/NC(=O)c2nn(-c3ccc(C)c(C)c3)c(=O)c3ccccc23)cc1	12.7
COC(=O)c1ccccc1NC(=O)C1CCN(C(=O)c2ccc(OC)cc2)CC1	-3.9
CCOc1ccc(N(C(C)=O)c2nc(C)cc(C)c2C#N)cc1	9.2
O=c1[nH]c2cc3c(cc2cc1CN(Cc1ccccc1)Cc1nnnn1Cc1ccco1)OCCO3	27.0
C=CCN(C(=O)c1cccc(S(=O)(=O)N2CCN(C)CC2)c1)c1nc(-c2ccccc2)cs1	3.0
CCCC(=O)Nc1cnc(NC(=O)c2cccc(F)c2)cc1C	-3.4
Cn1nnnc1SCC(=O)N1CCN(c2cccc(Cl)c2)CC1	-8.8
CCc1ccc(/C=C/C(=O)c2c(C)cc(C)[nH]c2=O)cc1	1.6
CCOC(=O)C1CCCN(Cc2nc(N)nc(Nc3ccc(Cl)cc3)n2)C1 (configuration not stated)	33.6*
C(=N\N1CCN(C2c3ccccc3-c3ccccc32)CC1)/c1cccnc1	8.5
CC1CCCCN1C(=O)CSc1nnc(-c2ccc(Cl)s2)o1 (configuration not stated)	-1.5
COC(=O)c1cc(-c2c[nH]c3ccccc23)n[nH]1	-3.7
O=C1C(c2ccccc2)SC(=Nc2ccccc2)N1S(=O)(=O)c1ccccc1 (configuration not stated)	-12.6
COC(=O)/C=C/C(=O)Nc1cccnc1	35.5*
CCOC(=O)N1CCN(Cc2nc(N)nc(Nc3ccc(Oc4ccccc4)cc3)n2)CC1	39.2*
Cc1sc(NC(=O)c2ccc(OCC(C)C)cc2)c(C(N)=O)c1-c1ccc(Cl)cc1Cl	3.8
O=C(Nc1nc(N2C(=O)c3ccccc3C2=O)n(-c2ccccc2)n1)c1ccc(Cl)cc1	7.0
Cc1cc(NS(=O)(=O)c2ccc(Nc3nc(-c4sc(N)nc4C)cs3)cc2)no1	59.1*
COc1ccc(C(=O)Nc2ccc(N3CCCC3)cc2)cc1	61.8*
CCOC(=O)CN1C(=O)C(Sc2n[nH]c(-c3ccc(O)cc3)n2)CCc2ccccc21 (configuration not stated)	4.1
CC(=O)N(/N=C1\Sc2ccccc2C1=O)c1ccccc1C	31.9*
COc1ccc(N2CCN(CC(O)COc3ccc4c(c3)CCC4)CC2)cc1 (configuration not stated)	3.6
COc1ccc(Oc2cc(C(F)(F)F)cnc2C(N)=O)cc1	7.7
SMILES	Artemis endo inh
COc1ccc(C2NC(=O)NC3=C2CCc2ccccc23)cc1 (configuration not stated)	43.8*
COc1cc2ccccc2cc1C(=O)Nc1cccnc1	-1.3
O=C(O)c1cc(-c2ccccc2Cl)n[nH]1	-8.9
Cc1cc(NC(c2ccc(Cl)cc2)c2ccc3cccnc3c2O)no1 (configuration not stated)	10.2
CC1CCCC(C)N1C(=O)CSc1nnc(C2CCCCC2)o1 (configuration not stated)	0.1
CCOC(=O)CSc1nnnn1-c1cc(OC)c(Cl)cc1OC	-13.3
C=CCNCC(=O)NN=C(c1ccccc1)c1ccccc1	-0.4
CC(C)Cn1cnc2c(c(-c3ccccc3)c(-c3ccccc3)n2Cc2ccco2)c1=N	22.9
CCOc1cc(C)c(Cl)cc1S(=O)(=O)NCC1CCCO1 (configuration not stated)	-0.1
N=c1c2c(-c3ccccc3)c(-c3ccccc3)n(Cc3ccco3)c2ncn1Cc1ccccc1	8.8
CCN1CCn2c3c(c4cc(Br)ccc42)CCCC31 (configuration not stated)	-9.7
O=C(NC1CCCCCC1)C1CCCN(S(=O)(=O)c2cccs2)C1 (configuration not stated)	4.8
COC(=O)c1ccccc1S(=O)(=O)N1Cc2cc([N+](=O)[O-])ccc2Oc2ccccc21	5.7
Cc1ccc(/C=N\Nc2nc3ccc(Cl)cc3[nH]2)o1	-4.4
Cc1cc(C(=O)CSc2nnc(-c3cccnc3)n2-c2ccccc2F)c(C)n1CC1CCCO1 (configuration not stated)	1.8
Cc1ccc(S(=O)(=O)CCc2nc3ccccc3s2)cc1C	4.2
CNC(=O)C(=O)NCCc1ccc(Cl)cc1	-3.7
COc1cccc(/C=N/n2c(C)nc3ccccc3c2=O)c1O	-2.5
CCOc1ccc(NC(=O)CC2C(=O)N(C)C(=S)N2Cc2ccc3c(c2)OCO3)cc1 (configuration not stated)	3.9
C/C(CC(=O)Nc1ccccn1)=N\NC(=O)C(=O)Nc1cccc(C)c1	1.1
Cc1ccc(CSCC(=O)N/N=C/c2sccc2C)cc1	7.1
C/C(CC(=O)Nc1ccccn1)=N\NC(=O)C(=O)Nc1cccc(Cl)c1C	-0.1
CSc1nnc2c3cc(C)ccc3n(Cc3ccccc3)c2n1	37.3*
C1CN(CC23CC4CC(CC(C4)C2)C3)CCO1	-4.6
COc1cc(CN(C)Cc2ccccc2)cc(OC)c1O	-6.2
SMILES	Artemis endo inh
COCCn1c(SCC(=O)Nc2sccc2C(N)=O)nc2cc(Cl)ccc2c1=O	2.7
Cc1cc(/C=N/n2cnnc2)c(C)n1-c1cccc(Cl)c1	9.8
CCOc1ccc2nc(NC(=O)C3CCCN(S(=O)(=O)c4cccs4)C3)sc2c1 (configuration not stated)	34.3*
Cc1ccc2c(c1)c1c3n2CCN(C(=O)CN2CCN(C)CC2)C3CCC1 (configuration not stated)	7.6
COc1cc(Nc2nnc(C)s2)c(Cl)cc1Cl	-3.0
CCCn1c(CCC(=O)Nc2ccccc2Cc2ccccc2)nc2cc(S(=O)(=O)N3CCOCC3)ccc21	3.8
COc1ccc(OC)c(Nc2nc(N)nc(-c3cc4ccccc4o3)n2)c1	0.9
Cc1ccc2nc(N/N=C\c3ccc([N+](=O)[O-])o3)nc(-c3ccccc3)c2c1	39.2*
CCOc1ccc(C(=O)Nc2ccc(N3CCCC3)cc2)cc1	27.2
CNC(=O)CC(=O)Nc1ccccc1C(=O)O	-4.9
O=C1c2ccccc2C(=O)N1CCC1=CCCCC1	-1.4
Cc1cc(C)c2cc(CN(CCO)Cc3nnnn3Cc3ccc(F)cc3)c(=O)[nH]c2c1	1.3
C/C(CC(=O)Nc1ccc(N(C)C)cc1)=N\NC(=O)c1ccccn1	33.5*
CC1CCN(Cc2csc(N)n2)CC1	9.1
Cc1ccc(NC(=O)CC2S/C(=N/c3nccs3)N(C)C2=O)c(C)c1 (configuration not stated)	3.5
CCCc1cc(C(=O)N/N=C/c2ccc(C)o2)c2ccccc2n1	-3.5
Cc1cccc(OCCSc2cc(C)nc(N)n2)c1	-2.5
CC(C)Nc1nc(NC(C)(C)C)nc(Oc2ccc(=O)n(-c3ccccc3)n2)n1	-0.6
O=C(NNC(=O)c1cc(O)c(O)c(O)c1)NC1CCCCC1	31.5*
COc1ccc(OC)c(S(=O)(=O)NCC2CCCO2)c1 (configuration not stated)	45.1*
Cc1cccc(C)c1NC(=O)CN1C(=O)S/C(=C\c2cccn2-c2cccc(C(=O)O)c2)C1=O	22.0
Cc1csc(NC(=O)Cc2c[nH]c3ccccc23)n1	-3.5
O=C(O)c1ccccc1C(=O)OCc1ccccc1	-3.8
O=C1c2ccccc2C(=O)N1CSc1nnc2c3ccccc3n(CCc3ccccc3)c2n1	6.6
Cc1c(-c2nc(N)nc(Nc3ccccc3)n2)oc2ccccc12	52.1*
CC(=O)NC(c1ccco1)c1ccc2cccnc2c1O (configuration not stated)	-3.4
O=C(NC(=S)Nc1ccc2[nH]ncc2c1)c1ccccc1	-1.8
COc1ccc(N2CC(O)=C(c3n(C)c4ccccc4[n+]3C)C2=N)cc1	3.0
O=C1CCC([N+](=O)[O-])C(c2ccc(Cl)cc2)N1 (configuration not stated)	3.6
Oc1c(Br)cc(C2N=C(c3ccccc3Cl)NO2)cc1Br (configuration not stated)	31.2*
